PubChem BioAssay AID720518 (National Center for Advancing Translational Sciences (NCATS), 2013)
Results filed as inconclusive are left out. Calls of active or inactive are those of the source. Calls come from the whole dose curve.

Experiment: qHTS for Inhibitors of Cell Surface uPA Generation: Wild-type Protective Antigen (WT-PrAg) Counterscreen for Cherry-picked Compounds; note: 0% is about no effect
Details: cells, WT protective antigen toxicity counterscreen; series mostly up to 115 µM; activity (protection): at the top concentration

**Q.** With `O=C(COC(=O)Cn1cnc2ccccc21)NCc1ccc(F)cc1` as the compound, how does the “activity (protection)” value read?
**A.** 0.472% (inactive)

**Q.** Which “activity (protection)” value does the source give for `C[n+]1c2cc(N)ccc2cc2ccc(N)cc21` here?
**A.** -2.06% (inactive)

**Q.** With `O=C(COc1ccccc1F)NCC(c1ccc(F)cc1)N1CCOCC1` (stereo not drawn) as the compound, how does the “activity (protection)” value read?
**A.** -0.0642% (inactive)

**Q.** With `O=[N+]([O-])c1cccc2c(N3CCOCC3)ccnc12` as the compound, how does the “activity (protection)” value read?
**A.** -2.37% (inactive)

**Q.** With `COC(=O)COc1cc2ccccc2cc1C(=O)Nc1ccccc1` as the compound, how does the “activity (protection)” value read?
**A.** -0.212% (inactive)

**Q.** For `CCOC(=O)C1(CCOc2ccccc2)CCN(Cc2ccc(O)c(OC)c2)CC1`, which “activity (protection)” value is on record?
**A.** -2.28% (inactive)

**Q.** Which “activity (protection)” value does the source give for `CCN(CC)c1c([N+](=O)[O-])c(=O)sc2ccccc12` here?
**A.** -0.788% (inactive)

**Q.** Which “activity (protection)” value does the source give for `CCC(=O)Nc1nc(-c2cc([N+](=O)[O-])cs2)cs1` here?
**A.** 0.561% (inactive)

**Q.** Which “activity (protection)” value does the source give for `CC1(C)CC(=O)C([N+](=O)[O-])=C(NCCCC(=O)O)C1` here?
**A.** 1.57% (inactive)

**Q.** With `CCCN1CCN(C(=O)CCCn2c(C)c3cnn(-c4ccccc4)c(=O)c3c2C)CC1` as the compound, how does the “activity (protection)” value read?
**A.** -1.21% (inactive)

**Q.** With `COc1cc(CNCc2ccc3c(c2)OCO3)c([N+](=O)[O-])cc1OC` as the compound, how does the “activity (protection)” value read?
**A.** 0.0004% (inactive)

**Q.** With `O=C(CC1(O)C(=O)Nc2ccccc21)c1cccc(Br)c1` (stereo not drawn) as the compound, how does the “activity (protection)” value read?
**A.** 0.0973% (inactive)

**Q.** With `CC1CCCN(S(=O)(=O)c2cccc([N+](=O)[O-])c2)C1` (stereo not drawn) as the compound, how does the “activity (protection)” value read?
**A.** 0.828% (inactive)

**Q.** Which “activity (protection)” value does the source give for `COc1ccccc1N1CCN(C2CC(=O)N(c3ccccc3)C2=O)CC1` (stereo not drawn) here?
**A.** -1.25% (inactive)

**Q.** Which “activity (protection)” value does the source give for `CC1(NC(=O)CSc2nnc(-c3c[nH]c4ccccc34)n2C2CC2)CCS(=O)(=O)C1` (stereo not drawn) here?
**A.** 1.32% (inactive)

**Q.** Which “activity (protection)” value does the source give for `CC(C)(C)OC(=O)C[C@@H]1C/C=C\C[C@@H](CC(=O)N(CCO)Cc2ccccc2)C(=O)N[C@H](Cc2c[nH]c3ccccc23)COC1=O` here?
**A.** -2.13% (inactive)

**Q.** With `CC1CC(=O)Nc2ccccc2N1C(=O)Cn1cnc2ccc(Br)cc2c1=O` (stereo not drawn) as the compound, how does the “activity (protection)” value read?
**A.** 0.168% (inactive)

**Q.** With `O=C(Nc1ccc(Cl)cn1)C1CCCN(c2ncnc3c2nc2n3CCCCC2)C1` (stereo not drawn) as the compound, how does the “activity (protection)” value read?
**A.** -2.43% (inactive)

**Q.** For `Cc1ccc(C)c(-c2ccc(=O)n(Cc3c(F)cccc3Cl)n2)c1`, which “activity (protection)” value is on record?
**A.** -1.81% (inactive)

**Q.** With `O=C(NCCc1cn2ccsc2n1)c1cccs1` as the compound, how does the “activity (protection)” value read?
**A.** -0.486% (inactive)

**Q.** For `Cc1cccc(NC(=O)C2CCCN(S(=O)(=O)c3cccc4cccnc34)C2)c1` (stereo not drawn), which “activity (protection)” value is on record?
**A.** -1.51% (inactive)

**Q.** Which “activity (protection)” value does the source give for `CN(C(=O)CCn1c(=S)oc2ccccc21)c1ccc(F)cc1` here?
**A.** 7.17% (inactive)

**Q.** With `COc1ccc(-c2csc(NC(C)c3nc4cc(C(=O)NCCCO)ccc4n3Cc3ccc(C)cc3)n2)cc1` (stereo not drawn) as the compound, how does the “activity (protection)” value read?
**A.** 0.17% (inactive)
